High-throughput results as filed in PubChem BioAssay.
Sampled rows, rich in hits. Any-hit rate of the full collection: about 2.9%.
ATXN viability = cell viability loss in ATXN counter-screen | S2 cells (HEK-293 line with an ATXN2-luciferase reporter) viability, CellTiter-Fluor protease fluorescence, 24 h | AID 651635 | 400,000 compounds, 0.49% hits | Potency, µM (titrated, usually from 56.7 µM), actives largely listed as cytotoxic; further: nearly all actives have a fitted effect of over 40% in size
Nrf2 block = blocks Nrf2 signaling; A549 ARE-Fluc reporter, luciferase luminescence, 18-24 h; Potency, µM (highest dose often 46 µM), inactives show at the highest dose activity change, negative = inhibition, usual class: inhibitors; 360,000 compounds, 2.1% hits; further: on the % scale 0 is the no-effect control and ±100 the full control effect; nearly all actives have a fitted effect of over 60% in size
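Quantitative HTS in A549 cells stably bearing an antioxidant response element-firefly luciferase construct. Inhibition of Nrf2-driven transcription was scored by luminescence after 18-24 h of compound exposure at 37 °C.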
Nrf2 activator = activators of Nrf2 (ARE) signaling; AREc32 ARE-luciferase reporter (MCF7-derived line), luminescence, 24 h; Potency, µM (titrated, usually from 46.1 µM), inactives show top-dose activation, usual class: activators; 410,000 compounds, 0.31% hits; further: % of control where 0% means no effect; nearly all actives have a fitted effect of over 65% in size
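AREc32_Fluc, 1000 cells/well, OPTI-MEM + 5% FBS, o/n 37 deg C 5% CO2; 23 nL cpd by pin tool, 24 hr; Steady-Glo 30 min RT, luminescence.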
ATXN2 expr inh = reduces ATXN2 reporter expression in HEK-293 cells; Potency, µM (highest dose often 57 µM), for inactives: at the top dose activity change, negative = inhibition, actives largely listed as inhibitors; 360,000 compounds, 0.72% hits; HEK-293 ATXN2-luciferase reporter, luminescence, 24 h; further: on the % scale 0 is the no-effect control and ±100 the full control effect; nearly all actives have a fitted effect of over 55% in size
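qHTS (up to 57 uM final) was run with 24 h compound exposure of reporter cells at 37 °C. Each well was multiplexed: SteadyGlo luminescence measured ATXN2-luciferase expression after a fluorogenic Gly-Phe-AFC viability readout (25 uM final).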
A549 viability = kills or reduces viability of A549 cells in Nrf2 counter-screen; A549 ARE-Fluc cells, CellTiter-Fluor viability, 18-24 h; Potency, µM (series often up to 46 µM), for inactives: at the top dose activity change, negative = cytotoxicity, hits mostly inhibitors; 390,000 compounds, 0.16% hits; further: on the % scale 0 is the no-effect control and ±100 the full control effect
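A549 ARE-Fluc cells in 5% FBS OPTI-MEM, 5000 cells/well, rested 2 h then exposed to compounds in concentration-response for 18-24 h at 37 °C. Viability by CellTiter-Fluor fluorescence (Ex 405/Em 525) after 30 min; luciferase luminescence (BugLite, 15 min, RT) read afterwards.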
* = called active by the depositor; i = inactive; ? = inconclusive; . = no result shown; [ ] = another dose, or the depositor's remark. The call rests on the fitted dose curve; in most records, active means well fitted curve in the direction sought with a large enough effect; inconclusive means small, poorly fitted or top-dose-only effect, or another doubt; inactive means no such curve, though single readings can be large; an effect the other way counts as inactive or inconclusive. Potency means the concentration at half of the fitted maximal effect.

SMILES	ATXN viability	Nrf2 block	Nrf2 activator	ATXN2 expr inh	A549 viability
O=C(NN=Cc1ccccc1O)c1cccc([N+](=O)[O-])c1	?	-2.0%	-1.6%	?	0.3%
O=C(NC1CCN(Cc2ccccc2)CC1)c1cccc(S(=O)(=O)Nc2ccc(SC(F)F)cc2)c1	i	16.4µM*	0.2%	?	?
CC(C)CCNC(=O)C(c1ccco1)N(CCCO)C(=O)Cn1nnc(-c2ccc(F)cc2)n1 (stereo unspecified)	i	4.2%	-0.3%	-18.1%	-18.3%
COc1ccccc1CNc1nc(NCc2ccc(C(C)C)cc2)c2sccc2n1	.	.	-0.1%[9.22 µM]	31.6µM*	.
O=c1[nH]nc(SCc2ccccc2Cl)n1-c1ccc2c(c1)OCCO2	i	4.3%	2.7%	7.1%	-15.2%
Cc1ccccc1NC1=C/C(=N\S(=O)(=O)c2ccc(C(=O)O)cc2)c2ccccc2C1=O	10µM*	-2.0%	-1.8%	8.91µM*	-27.8%
COc1ccccc1C(=O)Oc1cc(N)n(S(=O)(=O)c2ccccc2)n1	i	8.8%	1.5%	.	1.4%
CC(C)(C)c1cnnn1-c1ccc(/C=N/Nc2ccc([N+](=O)[O-])cc2)cc1	i	?	-1.6%	-26.4%	16.4µM*
COc1ccc(NS(=O)(=O)c2ccc(NC(=O)c3ccc(Br)cc3)cc2)nn1	i	20.6µM*	4.6%	.	-4.4%
COc1cccc(/C=C2\SC(=O)N(CC(=O)NC3CCS(=O)(=O)C3)C2=O)c1 (stereo unspecified)	i	7.4%	8.8%	19.2%	-3.0%
CC1=C(C(=O)N(C(C)C)C(C)C)CC(CC(=O)NC2CCCCC2)C(=O)N1CCCN1CCCC1=O (stereo unspecified)	i	.	-1.1%	12.4%	.
COc1ccccc1CCNC(=O)c1ccc(NC(=O)N2CC(C)Sc3ccccc32)cc1 (stereo unspecified)	?	20.6µM*	0.9%	-15.6%	0.2%
COc1ccc(S(=O)(=O)N2CCN(C/C=C/c3ccccc3)CC2)cc1F	i	-8.2%	0.0%	-21.1%	9.1%
COc1ccc(S(=O)(=O)Nc2cccc(S(=O)(=O)N3CCCCCC3)c2)cc1	i	?	0.0%	2.8%	3.5%
c1ccc2sc(Sc3ncnc4sccc34)nc2c1	i	?	8.91µM*	6.8%	0.3%
CCN(C(=O)CSc1nc2ccc([N+](=O)[O-])cc2s1)C1CCS(=O)(=O)C1 (stereo unspecified)	i	1.9%	2.1%	11.2%	0.1%
COc1cc(S(=O)(=O)NCCOC23CC4CC(CC(C4)C2)C3)c(OC)cc1Cl	i	20.6µM*	-0.4%	-18.6%	-0.8%
O=S1(=O)N[C@@H](Cc2ccccc2)COc2cccc(N3CCN(Cc4ccccc4F)CC3)c21	28.2µM*	.	0.0%	?	.
C=C1C(=O)O[C@H]2[C@H]1[C@H](OC(=O)/C(C)=C\C)C[C@]1(CO1)[C@@H]1[C@H](OC(C)=O)C=C(C)[C@]21O	?	-3.9%	15.8µM*	3.8%	-4.9%
O=C(Cn1sc2ccccc2c1=O)NC12CC3CC(CC(C3)C1)C2	?	14.6%	12.6µM*	-32.6%	-1.5%
Cc1cc(N2CCCCC2)nc2ccc(NC(=O)c3ccc(Br)o3)cc12	?	20.6µM*	-0.1%	-28.9%	?
O=C(Nc1ccc(Cl)c(Cl)c1)c1cccc(S(=O)(=O)NCc2cccnc2)c1	?	14.6µM*	4.9%	?	-22.8%
O=C(CSc1ncnc2c1cnn2-c1ccc(F)cc1)NCc1ccc2c(c1)OCO2	i	1.3%	0.1%	5.8%	2.6%
O=C(Nc1ccccc1O)c1ccc(NS(=O)(=O)c2cccc3cccnc23)cc1	i	-9.7%	11.2µM*	155.5%	9.7%
COc1ccc(S(=O)(=O)N(C)C)cc1NC(=O)CCNC(=O)c1ccco1	.	6.3%	-0.2%	18.1%	-1.8%
SMILES	ATXN viability	Nrf2 block	Nrf2 activator	ATXN2 expr inh	A549 viability
COc1ccc(-c2nc3ccc(C)cn3c2NCc2ccccc2)cc1SC1CCCCC1	15.8µM*	?	0.7%	-9.1%	?
COC(=O)c1ccc(C2/C(=C(\O)c3ccc(OC)c(C)c3)C(=O)C(=O)N2c2cc(C)on2)cc1 (stereo unspecified)	i	9.8%	-0.1%	-7.8%	-1.9%
c1cc2c(cc1C1CCCCC1)c1c3n2CCCNC3CCC1 (stereo unspecified)	.	-6.5%	-3.4%	28.2µM*	-0.8%
Cc1nc(-c2ccc(S(=O)(=O)NCC3CCN(C(=O)OC(C)(C)C)CC3)s2)cs1	i	?	5.2%	.	-2.6%
CN(Cc1ccc(Cl)s1)C(=O)CCl	.	-22.1%	-2.9%	13.4µM*	-4.3%
CC(=O)NC(C)c1cc(Cl)c2cccnc2c1O (stereo unspecified)	6.31µM*	-14.2%	-1.2%	7.94µM*	-2.0%
Cc1ccccc1OCCCCn1c(CCNC(=O)C(C)(C)C)nc2ccccc21	?	23.1µM*	3.1%	?	-25.5%
O=S(=O)(c1ccccc1F)N1CCN(CCc2ccccc2)CC1	i	18.4µM*	4.4%	-17.6%	-4.2%
CN(C)CC1CCC/C(=C\c2ccc(OC(=O)/C=C/c3ccccc3)cc2)C1=O (stereo unspecified)	.	1.3%	20.8%	25.1µM*	3.6%
c1ccc(CN2CCN(c3ncnc4c3[nH]c3ccccc34)CC2)cc1	?	14.6µM*	0.1%	?	-19.3%
CSCC(=O)N1CCC(CCC(=O)NC2CC2)CC1	i	-39.3%	-0.8%	.	-9.3%
CCOC(=O)N1CCN(C(=O)COC(=O)c2cc(Cl)c(O)c(Cl)c2)CC1	i	-24.7%	-0.7%	-7.3%	-6.9%
C=CCNc1cc(=O)n(Cc2ccccc2)c(=O)[nH]1	i	0.3%	-0.5%	-14.3%	-1.9%
O=C1C(O)=C(O)C(=O)C(O)=C1O	i	.	.	3.9%	.
COC(=O)c1cc(C(=O)N2CCc3ccccc32)cc([N+](=O)[O-])c1	i	?	-0.2%	6.2%	-11.9%
CN(C)CC1CCC/C(=C\c2ccc(OC(=O)c3ccc(Cl)cc3)cc2)C1=O (stereo unspecified)	23.8µM*	?	-1.1%	-26.0%	?
Clc1ccc(-c2noc(/C=C/c3ccccc3)n2)cc1	.	0.0%	9.2%	.	0.0%
O=C(Nc1ccc(N2CCOCC2)c(S(=O)(=O)Nc2ccccc2Cl)c1)c1ccccc1	i	16.4µM*	-0.2%	-23.6%	-7.8%
O=C(Nc1nnc(-c2ccccc2F)s1)Nc1ccccc1F	i	9.6%	8.91µM*	17.8%	8.7%
COC(=O)C1CN(C(=O)COc2ccc(Cl)cc2Cl)c2ccccc2O1 (stereo unspecified)	i	-13.3%	-0.3%	-4.7%	-6.6%
Cc1ccc(-c2nc(NC(=O)c3nn(C)cc3[N+](=O)[O-])sc2C)cc1C	i	25.9µM*	?	?	-21.2%
CC(C)=CCC/C(C)=C/CNC(=O)C[C@H]1C[C@H](C(=O)N2CCOCC2)[C@@]2(C)c3[nH]c4cc(CCC(=O)N(C)C)ccc4c3CCN2C1=O	?	14.6µM*	6.9%	?	-16.4%
O=C(Cn1nnc2ccccc21)c1ccc(Cl)cc1	i	3.8%	-0.4%	.	-3.4%
